Data on 55 molecules can be found in PubChem BioAssay AID589 (National Center for Advancing Translational Sciences (NCATS), 2007).

About 6,200 (11%) of roughly 59,000 compounds were called active. Another 9% or so got no clear call; they are omitted. Rule as the data show it: active = max dye-equivalent concentration above about 10 nM; inconclusive = mostly about 1.1 nM to 9.6 nM; inactive = weaker than that. For the sample, actives were picked, then their nearest neighbours and some compounds at random.

The nature of this experiment: qHTS Assay for Spectroscopic Profiling in 4-MU Spectral Region. The conditions noted are these: compound autofluorescence, 340/450 nm, 4-MU equivalents; active compounds read high. In outline:
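Intrinsic fluorescence at 340/450 nm (ex/em) was read after 15 min at room temperature in pH 8.0, 100 mM Tris. Each compound concentration expressed as 4-MU-equivalent concentration from a six-point 4-MU standard series on each plate.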
(In general: qHTS replaces the single test concentration by a dilution series.)
As for `CCOc1ccc(N=C2SC(C(=O)O)CC(=O)N2C)cc1` (stereo not given), the max dye-equivalent concentration result was “inactive”.
Turning to `Fc1ccc2nc(N3CCCCC3)sc2c1`, the max dye-equivalent concentration result is “inactive”.
To `O=c1c(-c2ccc3c(c2)OCCO3)c(C(F)(F)F)oc2cc(O)cc(O)c12` belongs “inactive”.
To `CCN(CC)CCN1C(=O)C(=O)/C(=C(/O)c2ccc(OC)c(OC)c2)C1c1ccccn1` (stereo not given) belongs 33 nM (active); to `CC(=O)N(Cc1cccs1)C1CCOC(C)(C)C1` (stereo not given), “inactive”; to `O=C(c1cccc(F)c1)N1CCC2(CCCN(Cc3ccncc3)C2)CC1`, “inactive”.
Then `Cc1cc(C)n(C(=O)c2ccc(S(=O)(=O)N3CCCC3)cc2)n1`, with “inactive”; and `COc1ccc(CCn2c(=N)c(C(=O)NCc3ccco3)cc3c(=O)n4cccc(C)c4nc32)cc1`, with 11 nM (active).
Consider `O=C(c1ccccc1-c1ccccc1)N1CCOCC1`, for which the max dye-equivalent concentration result is “inactive”.
With `CC1=C(C(=O)OC2CCCCC2)C(c2cccnc2)n2ncnc2N1` (stereo not given), the max dye-equivalent concentration result is “inactive”.
Then `O=c1c(-c2cc(F)cc(F)c2)nc2cnc(Oc3ccccc3)nc2n1C[C@H]1CCCO1`, with 12 nM (active); and `O=C(NC1(C(F)(F)F)N=C2SCCN2C1=O)c1ccco1` (stereo not given), with “inactive”.
Then `CC(C)NC[C@H](O)c1ccc2ccccc2c1`, with “inactive”.
To `COc1cccc(-c2nc(Nc3ccncc3)c3ccccc3n2)c1` belongs “inactive”.
For `Cn1c(=O)n(C)c2cc(C(=O)Nc3ccc4c(c3)OCO4)ccc21`, the max dye-equivalent concentration result is “inactive”.
As for `Cc1ccc(Oc2ccc(N)cc2)cc1`, the max dye-equivalent concentration result is “inactive”.
To `Cc1ccc(-c2noc(CCC(N)=O)n2)cc1` belongs “inactive”; to `O=C(CSc1nnc(-c2ccccc2)o1)N1CCOCC1`, “inactive”.
To `CN(C)CCCn1c(N)c(C#N)c2nc(C#N)c(C#N)nc21` belongs 730 nM (active); to `Cc1ccc(S(=O)(=O)NCC(=O)N(CC(=O)NC2CCCCC2)Cc2ccco2)cc1`, “inactive”.
Then `Cc1ccccc1-n1c(SCC(=O)NCc2cccs2)nnc1-c1ccncc1`, with “inactive”; and `CCOC(=O)N1CCN(C(=O)c2n[nH]c(=O)c3ccccc23)CC1`, with “inactive”.
In the case of `COc1ccc(C(=O)N(Cc2ccc(N(C)C)cc2)C2CCS(=O)(=O)C2)cc1` (stereo not given), the max dye-equivalent concentration result is “inactive”.
To `Cc1cc(C)c2c(c1)c(C)cc1nnc(SCC(=O)NCc3ccco3)n12` belongs “inactive”; to `COC(=O)CNS(=O)(=O)c1ccc(Cc2ccc(S(=O)(=O)NCC(=O)OC)cc2)cc1`, “inactive”.
Then `O=CN1CCN(C2CC(=O)N(c3ccc4c(c3)OCO4)C2=O)CC1` (stereo not given), with “inactive”.
Then `Cc1cc(C)c2c(n1)nn1c(N3CCOCC3)cc(C)nc21`, with 6300 nM (active); and `Cn1cc(-c2nc3cncnc3n(-c3ccccc3)c2=O)c2ccccc21`, with “inactive”.
Take `Nc1nc(SCCOc2ccccc2)n[nH]1`: the max dye-equivalent concentration entry was “inactive”.
To `Cc1ccc2nc(-c3ccc(SCC(=O)Nc4cc(C)on4)nc3)[nH]c2c1` belongs 33 nM (active).
Then `O=C(Nc1ccc(Cl)cc1)c1ccsn1`, with “inactive”.
As to `Cc1cccc(-c2noc(-c3ccc(F)cc3)n2)c1`, the max dye-equivalent concentration result was “inactive”.
Then `CCOc1ccc(Nc2oc(Cc3ccccc3)nc2C#N)cc1`, with “inactive”; and `COc1ccccc1CNc1ncnc2ccc(-c3ccc4c(c3)OCO4)cc12`, with “inactive”; and `CCC1(C)Cc2c(sc3nc4n(c(=O)c23)CCCS4)CO1` (stereo not given), with 47 nM (active).
On to `Cn1c(=O)n(CCc2ccccc2)c(=O)c2c1nc1n2CCCN1c1ccccc1`, for which the max dye-equivalent concentration entry is “inactive”.
Then `Cc1nc2cnc(N3CCNCC3)nc2n(Cc2ccc(F)cc2)c1=O`, with 98 nM (active); and `CCCCOc1ccc(-c2ncc(C(=O)OCC)c(N)n2)cc1`, with “inactive”.
To `Cc1cn(C2C=CC(CO)O2)c(=O)[nH]c1=O` (stereo not given) belongs “inactive”; to `CCOC(=O)c1sc2nc(CSCC(=O)OCc3ccc(C(=O)OC)o3)[nH]c(=O)c2c1C`, “inactive”; to `COc1ccc(OC)c(C(=O)CSc2nnc(-c3cccs3)o2)c1`, 150 nM (active).
Then `O=C(O)CCCc1ccccc1`, with “inactive”; and `c1ccc(CCN2CN=C(Nc3nc4ccccc4o3)NC2)cc1`, with “inactive”.
As for `CCCCC(=O)Nc1ccc2c(c1)OCCO2`, the max dye-equivalent concentration result is “inactive”.
To `Nc1ccc2[nH]cc(CCC(=O)O)c2c1` belongs “inactive”.
To `COc1ccccc1CCn1c(=O)c(-c2cn(C)c3ccccc23)nc2cncnc21` belongs “inactive”; to `CCOC(=O)c1cc2ccccc2nc1C`, “inactive”; to `CCn1ccnc1C[C@@H]1COc2ccccc2O1`, “inactive”.
Then `CCOC(=O)c1ccc(COC(=O)c2cc(=O)[nH]c3ccccc23)o1`, with 33 nM (active).
In the case of `O=C(Nc1ccn(Cc2ccc(F)cc2)n1)c1ccncc1`, the max dye-equivalent concentration result is “inactive”.
Then `C=CCNC(=O)c1ccc(C)c(Br)c1`, with “inactive”; and `CC(=O)CSc1nnc(CSc2ncccn2)n1C1CCCCC1`, with “inactive”; and `CN(C)c1ccnc2sc3c(=O)n(Cc4ccccc4)cnc3c12`, with 28 nM (active).
Then `Cc1ccnc(SCCn2c(Br)nc3c2c(=O)[nH]c(=O)n3C)n1`, with “inactive”; and `CCOc1ccc(-n2c(SC(C)C(=O)OC)nc3c(c2=O)SCC3)cc1` (stereo not given), with “inactive”.
